DT40 TDP1 no CPT = qHTS for Inhibitors of human tyrosyl-DNA phosphodiesterase 1 (TDP1): qHTS in cells in absence of CPT. DT40 Tdp1-/- hTDP1 cells, no CPT, ATP luminescence, 48 h. Potency, µM (titrated, usually from 46.2 µM), actives largely listed as inhibitors. 420,000 tested, 15% active. AID 686978, 2013; note: nearly all actives have a fitted effect of over 55% in size
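Growth of hTDP1-complemented DT40 Tdp1-knockout cells is measured by ATP luminescence after at least 48 hr compound exposure at 37 °C, with DMSO substituting for the 20 nM CPT used in the parallel screen.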
TDP1 cell CPT = DT40-hTDP1 cell growth loss with CPT. chicken DT40 Tdp1-/-;hTDP1 cells + 20 nM CPT, ATP luminescence, 48 h. Potency, µM (doses to about 46.2 µM), usual class: inhibitors. 420,000 tested, 12% active. AID 686979; note: nearly all actives have a fitted effect of over 55% in size
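Chicken DT40 Tdp1-/- cells complemented with human TDP1, 400 cells/well, exposed to compounds plus 20 nM camptothecin for at least 48 h at 37 C; viability read as ATP content by CellTiter-Glo luminescence.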
PLK1 PBD inh = blocks phosphopeptide binding to human PLK1 polo-box domain; P53350; Potency, µM, hits mostly inhibitors; Plk1 PBD binding of FITC phosphopeptide, fluorescence polarization; 360,000 tested, 2.8% active; note: series mostly up to about 57 µM; nearly all actives have a fitted effect of over 65% in size
GCN5L2 inh = GCN5L2 (KAT2A) acetyltransferase inhibition | Q92830 | GCN5L2 HAT assay, ThioGlo1 CoA-SH fluorescence | Potency, µM (highest dose often 58.9 µM), hits mostly inhibitors | 390,000 tested, 0.21% active | AID 504327
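qHTS, 1536-well. 20nM enzyme, pH 7.5 HEPES/EDTA/Tween-20 buffer; 15 min compound preinc., RT. Start: 75uM H3(1-25), 70uM AcCoA, 50uM ThioGlo1. Read Ex340/Em540 at t=0 (autofluorescence flag) and t=20 min.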
TDP1 block = blocks human tyrosyl-DNA phosphodiesterase 1. recombinant TDP1, AlphaScreen DNA substrate cleavage. Potency, µM (doses to about 130 µM), most hits filed as inhibitors. 350,000 tested, 0.28% active; note: nearly all actives have a fitted effect of over 40% in size
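E. coli-derived human Tdp1, 1 nM final. Cpd preinc 15 min RT; substrate 15 nM final, 5 min RT; AS bead mix 10 ug/ml final, 10 min RT. Signal loss = tyrosine-FITC cleavage. No-enzyme wells = max signal.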
VDR inh = blocks the human vitamin D receptor; Potency, µM, usual class: inhibitors; P11473; VDR-SRC2-3 peptide fluorescence polarization, 2 h; 400,000 tested, 0.93% active
Target sequence (P11473 whole entry, looked up): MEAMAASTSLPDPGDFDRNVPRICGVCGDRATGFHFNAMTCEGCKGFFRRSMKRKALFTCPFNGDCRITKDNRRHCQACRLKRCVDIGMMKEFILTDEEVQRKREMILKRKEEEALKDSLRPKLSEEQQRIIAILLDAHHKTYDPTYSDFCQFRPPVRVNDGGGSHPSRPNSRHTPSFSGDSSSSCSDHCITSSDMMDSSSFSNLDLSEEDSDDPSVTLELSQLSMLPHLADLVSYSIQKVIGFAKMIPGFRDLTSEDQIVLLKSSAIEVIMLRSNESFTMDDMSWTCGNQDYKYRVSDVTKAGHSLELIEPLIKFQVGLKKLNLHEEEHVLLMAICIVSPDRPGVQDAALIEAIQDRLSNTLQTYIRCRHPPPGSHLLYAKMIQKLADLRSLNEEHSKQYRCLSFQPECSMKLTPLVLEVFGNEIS
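Reagent solutions, kept cold and dark, are dispensed first; compounds are then pinned in at 23 nl, plates briefly spun, and incubated 2 h at ambient temperature. Inhibition of VDR–SRC2-3 peptide binding is read by fluorescence polarization.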
Numbers stand for hits; . = inactive; ? = inconclusive; / = no result shown; [ ] = remark or other dose. Only some compounds are listed: those with a hit (about 18% of all), similar ones and a draw of the others. Calls come from the whole dose curve; as a rule, active = well fitted curve in the direction sought with a large enough effect; inconclusive = small, poorly fitted or top-dose-only effect, or another doubt; inactive = no such curve, though single readings can be large; an effect the other way counts as inactive or inconclusive.

SMILES	DT40 TDP1 no CPT	TDP1 cell CPT	PLK1 PBD inh	GCN5L2 inh	TDP1 block	VDR inh
COc1ccc(N(C(=O)/C=C\C(=O)Nc2ccc(C)cc2)C(C(=O)NCc2ccco2)c2ccc(C)cc2)cc1 (centres undefined)	4.1µM	6.5µM	/	.	.	.
CNc1ccccc(C(=O)/C=C/c2ccccc2OC)c1=O	15µM	18µM	.	.	.	?
Cc1ccc2c(c1)cc(CN(Cc1ccco1)S(=O)(=O)c1ccccc1)c1nnnn12	20.6µM	13µM	.	.	.	.
O=S(=O)(NCC(c1ccc2c(c1)OCO2)N1CCOCC1)c1ccccc1 (centres undefined)	.	.	.	.	.	.
CCOC(=O)c1c(C)[nH]c(C)c1C(=O)COC(=O)/C=C/c1ccc(OC)cc1	8.2µM	7.3µM	.	.	.	.
COc1ccc(N2C(=S)NC3c4cc(Cl)ccc4OC2(C)C3C(=O)N(C)C)cc1 (centres undefined)	?	29.1µM	.	.	.	.
CCOC(=O)c1nc(Nc2ccc(OC)cc2)c2ccccc2n1	20.6µM	?	.	.	/	.
O=C(Nc1nc2ccc(F)cc2s1)c1ccc([N+](=O)[O-])o1	7.3µM	6.5µM	.	/	/	/
CCOC(=O)c1nc(NCc2cccc(OC)c2)c2ccccc2n1	16.4µM	?	.	.	.	.
O=S(=O)(c1ccc(N2CCCC2)cc1)C(F)(F)F	12µM	?	.	.	.	.
CCCCc1c(C)nc2c(-c3ccc(OC)cc3)c(C)[nH]n2c1=O	10µM	16µM	/	.	.	.
CC1CN(S(=O)(=O)c2ccc(C(=O)Nc3nnc(-c4ccc5c(c4)CCCC5)o3)cc2)CC(C)O1 (centres undefined)	12µM	6.5µM	?	.	.	.
Clc1ccc2nc(-c3ccc(Br)o3)c(Nc3ccc4c(c3)OCCO4)n2c1	?	21µM	/	.	.	.
CC(C)C1C(=O)N(Cc2cn(Cc3ccco3)nn2)CCS(=O)(=O)N1Cc1ccc(-c2ccncc2)cc1 (centres undefined)	.	.	.	/	/	/
Cc1ccc2oc(/N=C(\N)NC(=O)C(C)(C)C)nc2c1	?	?	.	.	.	.
COCCCNc1oc(/C=C/c2ccccc2)nc1C#N	.	.	.	?	/	.
CN(c1ccc(C(=O)NCCSCc2c(F)cccc2Cl)cc1)S(C)(=O)=O	?	?	.	.	.	.
Cc1cccc(N(CC(=O)NCCc2ccccc2)S(=O)(=O)c2ccccc2)c1C	18µM	16µM	/	.	/	.
CCOC(=O)c1cc2c(=O)n3ccccc3nc2n(Cc2ccco2)c1=NC(=O)c1c(F)cccc1Cl	20.6µM	?	/	.	.	?
CCN(CC)c1cc(C)c2cc(NC(=O)c3cccc(OC)c3OC)ccc2n1	6.51µM	16.4µM	/	.	.	.
Cc1ccc2nccc(C(=O)N3CCCC(Nc4ccc(F)cc4)C3)c2c1 (centres undefined)	?	.	.	.	.	.
CNC(=O)N(O)C1N(/N=C/c2cc(Br)ccc2O)C(=S)SC1(C)C (centres undefined)	?	?	.	.	/	.
CNC(C)C#Cc1ccc2oc3cccc(OC)c3c(=O)c2c1 (centres undefined)	?	?	.	.	/	.
COc1cc(/C=N\NC(=O)c2ccccc2F)ccc1Oc1ccc([N+](=O)[O-])cn1	4.6µM	4.6µM	.	.	.	.
CCN(Cc1ccccc1)S(=O)(=O)c1ccccc1Br	?	?	.	.	.	.
SMILES	DT40 TDP1 no CPT	TDP1 cell CPT	PLK1 PBD inh	GCN5L2 inh	TDP1 block	VDR inh
Cc1nc(CC(=O)Nc2ccc(C(N)=O)cc2)cs1	.	.	/	.	.	.
COC(=O)C1=C(C)Nc2nnnn2C1c1ccccc1Cl (centres undefined)	.	.	.	.	.	.
CC(=O)Oc1cccc(N2C(=O)c3ccc(C(=O)O)cc3C2=O)c1	.	.	.	.	.	.
COc1ccc(CC(N)c2csc(NC(=O)NCc3ccccc3)n2)cc1 (centres undefined)	?	20.6µM	.	/	/	/
O=C(c1ccncc1)N1CCC2(CC1)CN(C(c1ccccc1)c1ccccc1)C2	.	.	/	.	/	.
Cc1ccc(CNC(=O)Cn2c3ncccc3c(=O)n2-c2ccc(C)cc2)cc1	?	21µM	/	.	.	.
CCc1nn2c(=O)cc(COC(=O)c3cccc(NC(=O)c4cccs4)c3)nc2s1	15µM	?	/	.	.	.
Cc1ccc(C(=O)NN(C)c2nc3ccccc3nc2C(F)(F)F)cc1	3.66µM	4.61µM	.	.	.	.
COc1ccc(CNC(=O)c2ccc(-c3c(C)noc3C)c3ccoc23)cc1OC	?	?	.	/	/	/
CC(=O)c1cc(CN2CCN(C(C)C)C(CCO)C2)cs1 (centres undefined)	?	.	.	.	.	.
Cc1cccc(C)c1OCC(=O)N(Cc1ccco1)Cc1ccco1	23µM	?	/	.	.	.
CCCOCc1cc(CN2CCN(c3ccccc3OC)CC2)c(O)c2ncccc12	2.91µM	4.61µM	/	.	.	.
Cc1cccn2c(=O)cc(COc3ccc(NC(=O)C(C)C)cc3)nc12	.	.	/	.	.	.
O=C1CC(c2ccccc2)c2cccc(F)c21 (centres undefined)	.	.	.	.	/	.
O=C(c1cccs1)N1CCC(c2nc3c(nnn3Cc3c(Cl)cccc3Cl)c(=O)[nH]2)CC1	?	.	.	.	/	.
CCC(C)c1ccccc1NC(=O)CN(C)CCOc1ccc(Cl)cc1 (centres undefined)	23.1µM	?	.	.	/	.
O=C(CSc1nc(NS(=O)(=O)c2ccccc2)cc(=O)[nH]1)Nc1ccccc1Cl	.	.	.	.	.	.
CCOc1ccc(CNC(=O)c2cc3c(=O)n(Cc4cccs4)ccc3nc2C)cc1	?	9.2µM	/	.	.	.
Cc1ccccc1C1c2[nH]c3ccccc3c2CCN1CCCn1cccn1 (centres undefined)	13µM	?	.	.	/	.
Cc1cc(OC(C)C(=O)N(Cc2ccco2)Cc2ccco2)cc(C)c1Cl (centres undefined)	9.2µM	15µM	/	.	.	.
Cc1cc(-n2nc3ccccc3n2)c(O)c([N+](=O)[O-])c1	.	.	.	.	.	.
COc1cc(OC)cc(C(=O)Nc2ccc3oc(-c4ccc(Cl)cc4)nc3c2)c1	?	?	/	.	.[12.3 µM]	.
CCCCNc1nc2ccccc2c2nc(-c3ccccc3)nn12	21µM	?	/	.	.	.

Screening data: PubChem BioAssay, National Center for Advancing Translational Sciences (NCATS)
